The whole screen tested about 53,000 sequences, of which about 4,900 (9.2%) were called active. Cut-off read from the data, not from the text of the source: active = GI50 up to about 1.1 µM and inactive = higher. Only a selection was taken, and actives are over-represented in it overall. Measured potencies and affinities stand elsewhere.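 Dose response: 5 concentrations. Exposure: 48 h. Format: 96-well plates. Endpoint: linear interpolation; highest concentration if not reached. The concentration for 50% growth inhibition is given as GI50.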

This experiment deals with NCI-H522. The experiment can be described thus: NCI tumour cell line growth inhibition, 48 h.
CISPLATIN, CHEMBL11359: the GI50 turned out to be 2030 nM.

As for “cis-Bis[[(trimethylsilyl)methyl]amino]tetrachloroplatinum(IV), CHEMBL2146191”, the GI50 amounted to 8220 nM.

With “[Bis(aminomethyl)tetramethylenesilane]tetrachloropaltinum(IV), CHEMBL2146189”, the GI50 was found to be 2180 nM.

In the case of “[Bis(aminomethyl)pentamethylenesilane]tetrachloropaltinum(IV), CHEMBL2146204”, the GI50 came to 776 nM.

In turn, “[Bis(aminomethyl)diethylsilane]tetrachloroplatinum(IV), CHEMBL2146203” returned a GI50 of 2650 nM.

“[Bis(aminomethyl)dimethylsilane]dichloroplatinum (II), CHEMBL2146201” had a GI50 of 4940 nM.

“[Bis(aminomethyl)tetramethylenesilane]dichloropaltinum(II), CHEMBL2146205”: the GI50 was 7620 nM.

As for “mu-(1,7-nanodiamine-N,N')bis-(cis-aminedichloroplatimum (II)), CHEMBL2146215”, the GI50 came out at 7940 nM.

As to “[Bis(aminomethyl)pentamethylenesilane]dichloropaltinum(II), CHEMBL2146202”, the GI50 was determined as 1520 nM.

“[Bis(aminomethyl)dimethylsilane]tetrachloroplatinum(IV), CHEMBL2146190” registered a GI50 of 1830 nM.

These data come from ChEMBL document CHEMBL1201862, “PubChem BioAssay data set” (2004).
